Active and inactive are the calls of the source. The calls were made as follows: active = hit-call score of the fitted dose curve at least 0.9, where 1 is the maximum; inactive = score below 0.9.
Experiments:
[1] = ATG_ISRE_CIS: Attagene CIS-FACTORIAL HepG2 Assay for human Interferon Regulatory Factor 1 (IRF1) binding to an Interferon-Stimulated Response Element (ISRE) (AID 2282948); conditions: HepG2 ISRE cis-reporter (Attagene), mRNA transcription readout; actives raise or lower the signal
Method in brief: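 Multiplexed mRNA reporter readout in human liver HepG2 cells: cis-element-driven reporters transfected, compound added for 24 h, transcripts amplified, fluorescently labelled and sized by capillary electrophoresis; curve fitting bidirectional against DMSO.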

[2] = ATG_M_32_CIS: Attagene CIS-FACTORIAL HepG2 Assay for M32 Transcription Factor (Internal Marker) (AID 2282949); conditions: HepG2 Attagene cis-factorial M32 reporter, mRNA; actives raise or lower the signal;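 also: background control marker of the multiplexed CIS panel rather than a real target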
Method in brief: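 HepG2 human liver cells transiently transfected with cis-promoter-driven multiple reporter transcription units, dosed 24 h. Reporter mRNA quantified by RT-PCR, FAM-labelled primer extension, HpaI digest and capillary electrophoresis; bidirectional fit versus DMSO baseline.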

[3] = ATG_M_06_CIS: Attagene CIS-FACTORIAL HepG2 Assay for M06 Transcription Factor (Internal Marker) (AID 2282950); conditions: HepG2 Attagene CIS-FACTORIAL M06 internal marker reporter; actives raise or lower the signal
Method in brief: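 Terse: HepG2, transient MRTU transfection (FuGene 6), 24 h dosing; total RNA, oligo(dT) RT, PCR, FAM label, HpaI cut, capillary electrophoresis; bidirectional fit vs DMSO baseline; background-control endpoint.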

[4] = molecular target: Hypoxia-inducible factor 1-alpha (Homo sapiens) (UniProt Q16665); experiment: ATG_HIF1a_CIS: Attagene CIS-FACTORIAL HepG2 Assay for human Hypoxia Inducible Factor 1 (HIF1A) (AID 2282951); conditions: HepG2 Attagene cis-factorial HIF1a reporter transcription; actives raise or lower the signal
Chain of Hypoxia-inducible factor 1-alpha (Homo sapiens) (Q16665 whole entry, looked up): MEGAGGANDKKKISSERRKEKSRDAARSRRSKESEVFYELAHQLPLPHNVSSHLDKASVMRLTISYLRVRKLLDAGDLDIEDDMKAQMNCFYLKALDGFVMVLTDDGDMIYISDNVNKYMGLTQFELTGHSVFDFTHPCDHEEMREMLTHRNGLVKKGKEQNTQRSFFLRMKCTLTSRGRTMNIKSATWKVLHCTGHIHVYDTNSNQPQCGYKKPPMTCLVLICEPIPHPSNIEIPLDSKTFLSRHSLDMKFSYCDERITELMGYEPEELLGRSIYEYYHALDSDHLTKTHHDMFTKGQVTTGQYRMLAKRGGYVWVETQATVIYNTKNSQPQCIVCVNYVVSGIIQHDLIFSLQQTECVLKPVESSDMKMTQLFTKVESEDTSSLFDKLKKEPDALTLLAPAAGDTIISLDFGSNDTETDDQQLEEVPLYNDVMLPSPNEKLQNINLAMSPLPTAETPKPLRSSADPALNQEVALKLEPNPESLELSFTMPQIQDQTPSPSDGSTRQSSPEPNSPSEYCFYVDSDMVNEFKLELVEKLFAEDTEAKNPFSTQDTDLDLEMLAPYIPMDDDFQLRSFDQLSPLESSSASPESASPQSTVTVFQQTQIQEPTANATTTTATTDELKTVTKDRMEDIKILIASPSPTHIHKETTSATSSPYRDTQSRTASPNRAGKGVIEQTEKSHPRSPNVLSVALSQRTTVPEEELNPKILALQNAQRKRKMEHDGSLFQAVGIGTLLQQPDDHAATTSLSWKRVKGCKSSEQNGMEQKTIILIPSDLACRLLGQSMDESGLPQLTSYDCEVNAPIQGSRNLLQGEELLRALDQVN
Method in brief: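 After 24 h chemical exposure of reporter-transfected HepG2 cells, reporter cDNA was PCR-amplified, labelled by 6-FAM primer extension (2 min 95 C, 20 s 68 C, 10 min 72 C), HpaI-cut (2 h, 37 C) and analysed by CE.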

[5] = molecular target: Hepatocyte nuclear factor 6 (Homo sapiens) (UniProt Q9UBC0); experiment: ATG_HNF6_CIS: Attagene CIS-FACTORIAL HepG2 Assay for human Hepatocyte Nuclear Factor 6 (HNF6) (AID 2282952); conditions: HepG2 Attagene cis-factorial HNF6 reporter transcription; actives raise or lower the signal
Chain of Hepatocyte nuclear factor 6 (Homo sapiens) (Q9UBC0 whole entry, looked up, the tested form may be a part): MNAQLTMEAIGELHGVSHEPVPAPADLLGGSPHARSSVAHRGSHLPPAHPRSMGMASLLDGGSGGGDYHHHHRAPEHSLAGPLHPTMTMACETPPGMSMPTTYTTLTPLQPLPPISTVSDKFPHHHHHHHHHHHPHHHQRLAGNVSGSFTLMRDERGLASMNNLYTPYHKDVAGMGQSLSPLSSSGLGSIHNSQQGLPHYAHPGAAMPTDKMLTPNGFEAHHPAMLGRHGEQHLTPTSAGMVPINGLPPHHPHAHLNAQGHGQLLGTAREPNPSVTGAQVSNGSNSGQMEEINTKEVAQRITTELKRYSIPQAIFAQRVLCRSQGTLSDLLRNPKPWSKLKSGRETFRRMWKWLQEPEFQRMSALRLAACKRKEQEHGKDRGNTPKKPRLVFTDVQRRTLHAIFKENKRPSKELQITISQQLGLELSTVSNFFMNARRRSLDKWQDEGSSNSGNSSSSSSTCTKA
Method in brief: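 Using cis-element reporters in HepG2 liver cells, the assay tracks endogenous factor-driven transcription 24 h post-dosing. Signal comes from 6-FAM-labelled, HpaI-digested RT-PCR fragments, with gain or loss scored against DMSO.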

[6] = ATG_MRE_CIS: Attagene CIS-FACTORIAL HepG2 Assay for human Metal Responsive Element (MRE) (AID 2282954); conditions: HepG2 MRE cis-reporter transcription, Attagene multiplex; actives raise or lower the signal
Method in brief: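 Measured here is mRNA induction from an MRE cis-element reporter in HepG2 after 24 h, quantified by fluorescence of labelled RT-PCR products on capillary electrophoresis; gain- and loss-of-signal fits use DMSO as baseline.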

[7] = molecular target: Paired box protein Pax-6 (Homo sapiens) (UniProt P26367); experiment: ATG_Pax6_CIS: Attagene CIS-FACTORIAL HepG2 Assay for human Paired Box 6 (PAX6) (AID 2282956); conditions: HepG2 CIS-FACTORIAL PAX6 reporter transcription, RNA readout; actives raise or lower the signal
Chain of Paired box protein Pax-6 (Homo sapiens) (P26367 whole entry, looked up): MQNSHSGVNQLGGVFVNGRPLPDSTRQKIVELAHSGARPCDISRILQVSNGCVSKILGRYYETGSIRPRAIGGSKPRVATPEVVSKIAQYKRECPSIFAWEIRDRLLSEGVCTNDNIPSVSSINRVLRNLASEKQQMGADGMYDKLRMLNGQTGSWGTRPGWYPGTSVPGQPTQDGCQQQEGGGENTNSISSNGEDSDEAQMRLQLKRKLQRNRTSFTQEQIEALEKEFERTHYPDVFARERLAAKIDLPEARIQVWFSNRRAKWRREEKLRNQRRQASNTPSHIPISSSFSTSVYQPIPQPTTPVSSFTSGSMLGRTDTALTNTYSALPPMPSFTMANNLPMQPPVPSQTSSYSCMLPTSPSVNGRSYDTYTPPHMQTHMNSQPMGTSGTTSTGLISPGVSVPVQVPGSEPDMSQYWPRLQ
Method in brief: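 Fluorescent RT-PCR products separated by capillary electrophoresis report PAX6-linked promoter mRNA in HepG2 cells 24 h post-dose. Curves fitted bidirectionally, DMSO as negative control.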

[8] = ATG_PXRE_CIS: Attagene CIS-FACTORIAL HepG2 Assay for human Pregnane X Receptor Element (PXRE) (AID 2282957); conditions: HepG2 Attagene CIS-FACTORIAL PXRE reporter, mRNA; actives raise or lower the signal
Method in brief: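 Using HepG2 transfected with multiple reporter transcription units, endogenous factor-driven transcription was scored as reporter mRNA after 24 h exposure.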

[9] = ATG_RORE_CIS: Attagene CIS-FACTORIAL HepG2 Assay for human RAR-related Orphan Receptor Element (RORE) (AID 2282959); conditions: HepG2 Attagene cis-factorial RORE reporter, mRNA; actives raise or lower the signal
Method in brief: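 A 24-hour exposure of transfected HepG2 hepatoma cells precedes RNA isolation and reporter RT-PCR. Labeled products are digested with HpaI and resolved by capillary electrophoresis, with gain or loss of signal scored relative to DMSO.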

[10] = ATG_Sox_CIS: Attagene CIS-FACTORIAL HepG2 Assay for human SRY-box transcription factor (SOX) (AID 2282960); conditions: HepG2 Attagene cis-factorial SOX reporter, mRNA; actives raise or lower the signal
Method in brief: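 HepG2, cis reporter units, 24 h exposure. Reporter mRNA: RT-PCR → FAM labelling → HpaI → CE fluorescence. Bidirectional fit vs DMSO.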

[11] = molecular target: Transcription factor Sp1 (Homo sapiens) (UniProt P08047); experiment: ATG_Sp1_CIS: Attagene CIS-FACTORIAL HepG2 Assay for human Specificity Protein 1 (Sp1) (AID 2282961); conditions: HepG2 Sp1 cis-reporter transcription, actives raise or lower the signal
Chain of Transcription factor Sp1 (Homo sapiens) (P08047 whole entry, looked up, the tested form may be a part): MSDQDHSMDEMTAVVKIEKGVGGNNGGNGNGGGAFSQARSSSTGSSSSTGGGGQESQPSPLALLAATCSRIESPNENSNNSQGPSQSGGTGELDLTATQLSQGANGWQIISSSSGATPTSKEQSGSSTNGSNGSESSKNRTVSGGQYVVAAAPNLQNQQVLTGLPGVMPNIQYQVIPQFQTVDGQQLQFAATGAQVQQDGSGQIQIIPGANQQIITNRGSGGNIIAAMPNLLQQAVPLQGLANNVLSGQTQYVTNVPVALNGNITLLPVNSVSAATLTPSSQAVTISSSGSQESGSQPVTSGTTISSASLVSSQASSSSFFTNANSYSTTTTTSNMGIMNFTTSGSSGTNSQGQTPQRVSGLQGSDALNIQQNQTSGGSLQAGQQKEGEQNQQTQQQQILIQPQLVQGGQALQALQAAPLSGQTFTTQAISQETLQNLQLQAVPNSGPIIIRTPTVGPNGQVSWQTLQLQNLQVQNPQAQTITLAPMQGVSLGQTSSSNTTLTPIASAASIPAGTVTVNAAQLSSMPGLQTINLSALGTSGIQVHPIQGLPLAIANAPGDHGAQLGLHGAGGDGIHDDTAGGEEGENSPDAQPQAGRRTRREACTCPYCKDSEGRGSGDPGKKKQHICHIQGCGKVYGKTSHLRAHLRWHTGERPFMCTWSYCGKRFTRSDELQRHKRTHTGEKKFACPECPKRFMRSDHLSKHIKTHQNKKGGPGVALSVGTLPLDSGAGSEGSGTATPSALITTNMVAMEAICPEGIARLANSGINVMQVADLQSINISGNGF
Method in brief: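 Liver-derived HepG2 cells, cis-element reporter library, 24 h treatment; RNA isolated, cDNA amplified with reporter-specific primers, FAM-labeled fragments sized on capillary analyzer. DMSO baseline, bidirectional curve fit.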

[12] = ATG_SREBP_CIS: Attagene CIS-FACTORIAL HepG2 Assay for human Sterol Regulatory Element Binding (SREBP) (AID 2282962); conditions: HepG2 Attagene cis-factorial SREBP reporter, mRNA; actives raise or lower the signal
Method in brief: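 Endogenous factor activity is measured in HepG2 through multiplexed reporter units under cis-element control. Following a 24 h incubation, reporter transcripts are reverse-transcribed, PCR-amplified and sized by capillary electrophoresis; activity is fitted in both directions relative to DMSO.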

[13] = molecular target: Signal transducer and activator of transcription 3 (Homo sapiens) (UniProt P40763); experiment: ATG_STAT3_CIS: Attagene CIS-FACTORIAL HepG2 Assay for human Signal Transducer and Activator of Transcription 3 (STAT3) (AID 2282963); conditions: HepG2, Attagene cis-factorial STAT3 reporter transcription; actives raise or lower the signal
Chain of Signal transducer and activator of transcription 3 (Homo sapiens) (P40763 whole entry, looked up, the tested form may be a part): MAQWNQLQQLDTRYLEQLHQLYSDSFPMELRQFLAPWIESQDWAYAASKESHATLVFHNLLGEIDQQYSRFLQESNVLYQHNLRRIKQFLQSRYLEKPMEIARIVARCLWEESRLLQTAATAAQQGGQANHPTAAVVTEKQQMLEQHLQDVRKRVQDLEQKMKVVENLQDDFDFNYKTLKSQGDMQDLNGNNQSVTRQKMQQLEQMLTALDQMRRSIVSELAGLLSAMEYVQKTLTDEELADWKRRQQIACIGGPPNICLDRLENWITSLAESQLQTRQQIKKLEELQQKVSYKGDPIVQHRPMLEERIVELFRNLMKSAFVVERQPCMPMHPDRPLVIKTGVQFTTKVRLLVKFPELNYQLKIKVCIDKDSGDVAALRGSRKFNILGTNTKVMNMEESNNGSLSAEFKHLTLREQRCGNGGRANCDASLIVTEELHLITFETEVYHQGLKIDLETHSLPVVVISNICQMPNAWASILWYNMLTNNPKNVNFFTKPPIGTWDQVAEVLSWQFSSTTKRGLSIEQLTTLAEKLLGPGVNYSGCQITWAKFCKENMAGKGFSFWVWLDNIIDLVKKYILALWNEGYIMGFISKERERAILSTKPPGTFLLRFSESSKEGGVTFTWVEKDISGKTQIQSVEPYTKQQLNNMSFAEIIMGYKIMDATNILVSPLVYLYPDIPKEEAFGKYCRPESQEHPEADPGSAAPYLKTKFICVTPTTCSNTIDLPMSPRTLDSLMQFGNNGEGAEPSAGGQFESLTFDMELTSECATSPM
Method in brief: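 Fluorescence intensity of 6-FAM-labelled reporter fragments, separated by capillary electrophoresis after RT-PCR, gave the signal. Cells were HepG2 transfected with cis-element reporter units and treated 24 h; fitting was bidirectional relative to DMSO.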

[14] = ATG_TCF_b_cat_CIS: Attagene CIS-FACTORIAL HepG2 Assay for human T-Cell-Factor with beta-catenin (TCF/b-cat) (AID 2282965); conditions: HepG2 TCF/beta-catenin cis-reporter transcription, actives raise or lower the signal
Method in brief: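 Cells of the HepG2 line carry transiently transfected reporter units whose promoters respond to endogenous factors. Twenty-four hours post-dosing, reporter mRNA induction is measured by fluorescent RT-PCR and capillary electrophoresis, with DMSO as baseline.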

[15] = ATG_TAL_CIS: Attagene CIS-FACTORIAL HepG2 Assay for human TAL Basal Promoter (AID 2282966); conditions: HepG2 Attagene cis-factorial TAL promoter reporter; actives raise or lower the signal;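 also: background control endpoint measuring basal TAL promoter reporter mRNA not a specific factor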
Method in brief: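 After 24 hours of chemical exposure, transfected HepG2 cells yielded RNA that was converted to 6-FAM-labelled, HpaI-digested reporter fragments for capillary electrophoresis. Values derive from bidirectional fitting against DMSO controls.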

[16] = ATG_TGFb_CIS: Attagene CIS-FACTORIAL HepG2 Assay for human Transforming Growth Factor (TGF) (AID 2282967); conditions: HepG2 Attagene CIS TGFb reporter, mRNA transcription; actives raise or lower the signal
Method in brief: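 Readout: fluorescently labeled reporter cDNA fragments resolved by capillary electrophoresis after RT-PCR. Transfected HepG2 cells dosed for 24 h; endogenous TF activity at TGFB1-linked cis element; gain or loss fitted relative to DMSO.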

[17] = molecular target: Heat shock factor protein 1 (Homo sapiens) (UniProt Q00613); experiment: ATG_HSE_CIS: Attagene CIS-FACTORIAL HepG2 Assay for human Heat Shock Transcription Factor 1 (HSE) (AID 2282953); conditions: HepG2 HSE cis-reporter, Attagene RNA transcription; actives raise or lower the signal
Chain of Heat shock factor protein 1 (Homo sapiens) (Q00613 whole entry, looked up, the tested form may be a part): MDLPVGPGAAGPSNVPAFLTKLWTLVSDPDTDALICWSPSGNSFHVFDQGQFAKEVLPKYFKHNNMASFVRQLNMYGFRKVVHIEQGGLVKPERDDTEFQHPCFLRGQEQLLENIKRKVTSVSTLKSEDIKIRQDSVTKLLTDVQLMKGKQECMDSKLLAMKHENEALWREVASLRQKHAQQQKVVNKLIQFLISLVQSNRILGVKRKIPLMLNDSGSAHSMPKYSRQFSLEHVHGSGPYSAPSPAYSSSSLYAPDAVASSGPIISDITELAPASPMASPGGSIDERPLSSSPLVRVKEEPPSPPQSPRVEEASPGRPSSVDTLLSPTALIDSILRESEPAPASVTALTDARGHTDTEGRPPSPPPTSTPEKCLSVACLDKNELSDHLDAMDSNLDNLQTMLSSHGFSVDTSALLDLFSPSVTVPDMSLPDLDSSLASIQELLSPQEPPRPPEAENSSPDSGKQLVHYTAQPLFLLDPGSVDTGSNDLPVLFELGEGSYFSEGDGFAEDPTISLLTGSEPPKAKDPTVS
Method in brief: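 Read-out: fluorescence of reporter-specific RT-PCR fragments separated by capillary electrophoresis. HepG2 carrying transfected cis-element reporter units; 24 h dosing; activity fitted in both directions relative to DMSO baseline.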

[18] = ATG_PBREM_CIS: Attagene CIS-FACTORIAL HepG2 Assay for human Phenobarbital-responsive Enhancer Module (PBREM) (AID 2282955); conditions: HepG2 PBREM cis-reporter, Attagene multiplexed transcription; actives raise or lower the signal
Method in brief: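 Measures endogenous factor action on a phenobarbital-responsive enhancer module. HepG2 transiently carrying cis reporters, 24 h treatment, mRNA read-out by RT-PCR plus capillary electrophoresis.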

[19] = ATG_TA_CIS: Attagene CIS-FACTORIAL HepG2 Assay for human TA Basal Promoter (AID 2282964); conditions: HepG2 Attagene CIS-factorial TA basal promoter reporter; actives raise or lower the signal
Method in brief: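 Transfected HepG2, 24 h compound exposure; RNA → RT-PCR → FAM primer extension → HpaI cut → CE fluorescence. Gain/loss-of-signal fitted against DMSO negative control. Background-control readout.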

[20] = ATG_PPRE_CIS: Attagene CIS-FACTORIAL HepG2 Assay for human Peroxisome Proliferator-activated Response Element (PPRE) (AID 2282958); conditions: HepG2 PPRE cis-element reporter, Attagene transcription factor profiling; actives raise or lower the signal
Method in brief: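 PPRE activity in HepG2: transient cis-reporter transfection, 24 h compound incubation, reporter mRNA by RT-PCR and CE fluorescence; gain/loss fitted against DMSO.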

Measured: AC50

NNCCO
inactive: [1] | [2] | [3] | [4] | [5] | [6] | [7] | [8] | [10] | [11] | [12] | [13] | [14] | [15] | [16]
active: [9] 25.4 µM

O=c1nc(O)n(Cl)c(=O)n1Cl
inactive: [1] | [2] | [3] | [4] | [17] | [6] | [7] | [8] | [10] | [11] | [12] | [13] | [15] | [16]

Oc1c(Cl)cc(Cl)cc1Cl
active: [4] 41.6 µM
inactive: [1] | [2] | [3] | [6] | [18] | [7] | [8] | [10] | [11] | [12] | [13] | [19] | [14] | [15] | [16]

CCCCOC(C)=O
inactive: [1] | [2] | [3] | [4] | [5] | [6] | [8] | [20] | [9] | [10] | [11] | [12] | [13] | [14] | [16]

— PubChem BioAssay (EPA / NIEHS)
